Measurements from PubChem BioAssay (NCI).
This is part of a sample that, as a whole, favours compounds with a hit. Of some 83,000 tested, about 20% had one in any assay.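 Cells were grown in 96-well plates and exposed to the test compound at a single concentration for 48 hours; results are reported as percent growth, with values below 10 considered active.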 The source made the active and inactive calls.

test system: HL-60(TB) leukemia; assay: NCI-60 one-dose screen, 48 h (100 = growth as untreated, 0 = no growth, -100 = all killed); settings: 10 µM unless noted

Compound | growth
CN(C)CCOc1ccc(/C(=C(/CCCl)c2ccccc2)c2ccccc2)cc1 | -33% (active)
Cc1cc2ccccc2c(O)c1C#N | 89.6% (inactive)
O=C1C(=O)c2ccc(Br)cc2-c2cc(Br)ccc21 | -14.5% (active)
COc1cccc(-c2cc(-c3cccc(NS(C)(=O)=O)c3)nc(N)c2C#N)c1O | 2.21% (active)
Nc1ncc(-c2ccc3ncnc(Nc4ccc(F)c(Cl)c4)c3c2)cn1 | 103% (inactive)
CC(C)(C)c1cc(C=O)cc(C(C)(C)C)c1O | -23.5% (active)
CCN(CC)CCOc1ccc2c(c1O)C(=O)c1ccccc1C2=O | 71.4% (inactive)
CO[C@H]1CC(c2ccc[nH]2)=N[C@]12O[C@@H](C)C[C@@H]1CCCCCCCc3ccc([nH]3)[C@H]12 | 17.5% (inactive)
C#CC[C@@H]1C[C@]2(C)[C@H]3CC[C@@H]4[C@H]5[C@H](C(=C)C)CC[C@]5(C(=O)O)CC[C@@]4(C)[C@]3(C)CC[C@H]2C(C)(C)[C@H]1O | 44.2% (inactive)
Cc1ccc(CS/C(=C\c2ccc([N+](=O)[O-])cc2)C(=O)c2ccc(F)cc2)cc1 | 30.4% (inactive)
CCSCC1CC(O)(c2ccccc2)C(c2ccccc2)C(c2ccc(F)cc2)O1 (stereo not given) | -12.5% (active)
O=C(/C=C/c1ccc(Cl)cc1)/C=C/c1cc2ccccc2[nH]c1=O | 55.6% (inactive)
Cc1cn(-c2cc(C(=O)Nc3cccc(-n4ccc5c(NC(=O)c6ccccc6)nccc54)c3)cc(C(F)(F)F)c2)cn1 | 3.73% (active)
COc1ccc(S(=O)(=O)N2CCN(c3cc4c(cc3F)c(=O)c(C(=O)O)cn4C3CC3)CC2)c(OC)c1 | 87.1% (inactive)
c1ccc2c(-c3nc(-c4c[nH]c5ncccc45)cs3)c[nH]c2c1 | 88% (inactive)
CCOc1ccc(-c2cc(C3(S(=O)(=O)c4ccc(C)cc4)CC=CC3)on2)cc1 | 75.1% (inactive)
Cc1ccc(/C=C/C(=N/N=C(N)N)c2ccccc2)cc1 | 7.52% (active)
C/C(=N/NC(=S)Nc1ccccc1)c1nc2ccc(Cl)cc2[nH]1 | -11.7% (active)
c1csc(-c2cc(-c3cc(-c4cccs4)[nH]n3)n[nH]2)c1 | 87.1% (inactive)
CCCSc1nc2ccc(C)cc2cc1/C=[N+](\[O-])c1ccccc1 | 14.1% (inactive)
CCN(CC)CCOc1ccc(Nc2ncc3cc(-c4c(Cl)cccc4Cl)c(=O)n(CCOC)c3n2)cc1 | -19.2% (active)
COc1cc(C(=O)Oc2ccccc2OC(=O)c2cc(OC)c(OC)c(OC)c2)cc(OC)c1OC | 110% (inactive)
O=S1(=O)c2ccccc2Oc2ccccc21 | 89.5% (inactive)
N#Cc1cc2[nH]c3ccc(OC(F)(F)F)cc3c2oc1=O | 99.8% (inactive)
Nc1nc(-c2cc3c(cc2Cl)NC(=O)/C3=C/c2ccccc2)cs1 | 47% (inactive)
